Source: PubChem BioAssay (National Center for Advancing Translational Sciences (NCATS))
The list is not random: actives were taken first. Their share in the collection is about 11%.
HCV inhibitor: qHTS Assay for Inhibitors of Hepatitis C Virus (HCV); Huh7.5.1 HCVcc-Cre infection, luciferase reporter, 44 h; Potency, µM (doses to about 41.8 µM), for inactives: top-dose activity change, negative = inhibition, usual class: inhibitors; 340,000 compounds, 3.4% hits; note: % is set by controls: 0 for no effect and ±100 for the full control effect
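Reporter virus HCVcc-Cre (~0.5 moi) infects cells exposed to compound; seeding density 1,000 cells/well with 4 h settling beforehand. Luminescence, 15 sec read, taken 44 h post-infection following a 15 min RT substrate incubation.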
Vaccinia Venus: qHTS for Stage-Specific Inhibitors of Vaccinia Orthopoxvirus: Venus Reporter Primary qHTS; 330,000 compounds, 0.46% hits; AID 720580, 2013; Potency, µM (top dose mostly 36.5 µM), for inactives: top-dose activity change, negative = inhibition, hits mostly inhibitors; Vaccinia virus Venus reporter expression, fluorescence; calls by dose curve; tested in A549 cells; note: % is set by controls: 0 for no effect and ±100 for the full control effect; nearly all actives have a fitted effect of over 30% in size
Pf growth 96h: Primary qHTS for delayed death inhibitors of the malarial parasite plastid, 96 hour incubation; 320,000 compounds, 6.9% hits; P. falciparum luciferase reporter growth, 96 h; Potency, µM (top dose mostly 28.7 µM), without a hit: at the highest dose activity change, negative = inhibition, hits mostly inhibitors; note: % is set by controls: 0 for no effect and ±100 for the full control effect
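Cell-based qHTS: luciferase-tagged P. falciparum in erythrocytes (2% hematocrit, 0.05% parasitemia final) incubated with compounds for 96 hours, 37 C, 5% CO2; luciferase detection reagent then added and luminescence measured.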
Pf growth 48h: Primary qHTS for delayed death inhibitors of the malarial parasite plastid, 48 hour incubation; Potency, µM (top dose mostly 28.7 µM), for inactives: at the highest dose activity change, negative = inhibition, hits mostly inhibitors; 310,000 compounds, 5.9% hits; P. falciparum luciferase growth in erythrocytes, 48 h; note: % is set by controls: 0 for no effect and ±100 for the full control effect
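Cell-based growth assay: transgenic P. falciparum expressing firefly luciferase, cultured in red cells within RPMI 1640 containing 0.5% w/v Albumax, 24 mM bicarbonate and gentamycin. A drop in luciferase activity indicates inhibition.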
NS1 inh: qHTS Assay for Inhibitors of Influenza NS1 Protein Function | AID 2326, 2010 | 270,000 compounds, 0.4% hits | Potency, µM (top dose mostly 46.1 µM), inactives show top-dose activity, positive = more growth; calls by dose curve; note: actives are rising curves; nearly all actives have a fitted effect of over 50% in size
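A cell-based growth assay was used: compounds that relieve NS1-induced slow growth of budding yeast raise OD600. Assay medium was yeast nitrogen base with ammonium sulphate and -URA supplement, pH 6.0, with 2% galactose.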
VACV mCherry inh: qHTS for Stage-Specific Inhibitors of Vaccinia Orthopoxvirus: mCherry Reporter Primary qHTS. AID 720579, 2013. 310,000 compounds, 0.63% hits. Vaccinia virus mCherry reporter infection, fluorescence. Potency, µM (series often up to 36.5 µM), for the others: at the highest dose activity change, negative = inhibition, most hits filed as inhibitors; calls by dose curve; tested in A549 cells; note: % is set by controls: 0 for no effect and ±100 for the full control effect; nearly all actives have a fitted effect of over 35% in size
* = called active by the depositor; i = inactive; ? = inconclusive; . = no result given. Unless noted, calls come from the whole dose curve; as a rule, active = well fitted inhibition curve with a large enough effect; inconclusive = small, poorly fitted or top-dose-only effect, or another doubt; inactive = no such curve, though single readings can be large or run the other way. Potency is the fitted concentration of half-maximal effect.

SMILES	HCV inhibitor	Vaccinia Venus	Pf growth 96h	Pf growth 48h	NS1 inh	VACV mCherry inh
COc1ccccc1N1C(=O)C(Cl)=C(N2CCCC2)C1=O	-6.9%	-13.9%	9.28µM*	22.7%	8.7%	-12.8%
O=C(Nc1nc2c(s1)CCCC2)c1cccs1	?	-25.9%	-5.7%	153.3%	-134.3%	-22.0%
COc1cc2ccccc2cc1C(=O)N(CCN(C)C)c1nc2ccc(C)cc2s1	6.31µM*	-24.5%	-23.5%	?	7.9%	-5.0%
CCN(CC)c1ccc(NC(=O)c2cc3c(=O)n4cccc(C)c4nc3n2C)c(C)c1	.	-4.7%	.	.	.	-10.3%
COC(=O)C1=CNC=C(C(=O)OC)C1c1ccc(Cl)cc1	?	-15.6%	1.3%	9.28µM*	-3.2%	-21.7%
CCCn1nc(C(=O)NNC(=O)c2cccc(S(=O)(=O)NC(C)C)c2)c2ccccc2c1=O	?	-9.7%	1.17µM*	3.29µM*	4.4%	-0.8%
O=C(Nc1nnc(-c2ccc(F)cc2)o1)c1cccc([N+](=O)[O-])c1	12.6µM*	?	?	-27.1%	0.2%	?
Cn1c(=O)c2c(nc(Br)n2CC(=O)c2cccs2)n(C)c1=O	-11.3%	-27.5%	-5.8%	.	-5.3%	.
Cc1ccc(-n2nc3c(=O)n(CCCC(=O)NCc4cccc(Cl)c4)nc(C)c3c2C)cc1	22.4µM*	.	?	9.28µM*	-0.7%	.
COc1cc(OC)cc(-c2c(Sc3ccccc3)c3cc(-c4ccc(OC)c(OC)c4)ccc3n2C)c1	.	13.2%	.	.	.	14.7%
CCOc1ccccc1NC(=O)CSc1nnc(-c2ccccn2)n1Cc1ccco1	?	.	3.7µM*	?	-118.0%	.
C=C1CCC2[C@](C)(CO)C(O)CC[C@]2(C)C1C/C=C1/C(=O)OCC1O (some centres not stated)	.	.	15.1µM*	?	.	.
NS(=O)(=O)c1ccc(Nc2nc(-c3ccc(O)cc3)cs2)cc1	?	-10.5%	20.2%	-2.5%	?	-22.9%
O=c1c2ccccc2nc(CN2CCCCCC2)n1-c1ccc(F)cc1	-0.3%	.	.	?	?	.
Cc1ccc(OCC(=O)OCC(=O)c2c(N)n(C)c(=O)n(C)c2=O)cc1C	10.1%	2.8%	5.5%	.	0.2%	-10.1%
Cc1cc(Cl)ccc1OCc1nnc(-c2ccccc2C)o1	6.8%	-6.2%	55.0%	41.1%	.	i
COc1ccc(C2NC(=O)NC(C)=C2C(=O)Nc2cccc(C)c2C)cc1 (configuration not stated)	1.0%	7.0%	28.0%	21.5%	-9.3%	i
COc1cc2ccccc2cc1C(=O)N1CCCC(C(F)(F)F)C1 (configuration not stated)	15.3%	-24.4%	0.465µM*	0.522µM*	.	-4.3%
CCN(CC)c1ccc(C=Nc2ccccc2)c(O)c1	-5.9%	14.8%	?	?	-2.1%	.
CC(C)CN(C(=O)c1cccc([N+](=O)[O-])c1)c1c(N)n(CC(C)C)c(=O)[nH]c1=O	13.2%	-3.1%	1.8%	-2.6%	?	4.8%
COc1ccc(C(=O)NCC(c2ccc(N(C)C)cc2)N2CCCC2)cc1 (configuration not stated)	.	?	.	.	.	5.5%
O=C(Nc1ncc(Cc2ccccc2)s1)c1cccs1	?	?	?	36.7%	-48.0%	.
O=S(=O)(c1ccccc1)N1C2CCC1CC(O)(c1cccnc1)C2 (configuration not stated)	2.7%	-9.4%	2.33µM*	3.9%	2.2%	-11.5%
COc1ccc2c(c1)CCc1c(C(=O)N3CC4(C)CC3CC(C)(C)C4)noc1-2 (configuration not stated)	?	-16.9%	?	14.7µM*	-57.8%	-5.6%
CCOC(=O)N1CCN(C(=O)c2ccc3nc4ccsc4c(=O)n3c2)CC1	1.4%	-4.3%	8.28µM*	1.6%	7.4%	-6.1%
SMILES	HCV inhibitor	Vaccinia Venus	Pf growth 96h	Pf growth 48h	NS1 inh	VACV mCherry inh
COc1cc(OC)cc(C(=O)Nc2ccc3nc(N4CCC(C)CC4)cc(C)c3c2)c1	.	-16.1%	.	.	.	-26.8%
CC(=O)c1ccc(NC(=O)CCC(=O)N2CC(C)Oc3ccc(C)cc32)cc1 (configuration not stated)	10µM*	-9.3%	-1.0%	6.7%	-3.1%	-11.9%
Cn1c(=O)c2c(nc(SCC(=O)c3cccs3)n2Cc2ccc(F)cc2)n(C)c1=O	5.01µM*	-11.8%	?	12.0%	0.9%	-15.7%
Cc1csc(NC(=O)CSc2nnc(CCNC(=O)c3cccs3)n2C)n1	17.1%	.	?	?	0.3%	.
CCN(CC)S(=O)(=O)c1ccc(NC(=O)c2c(C)oc3ncnc(N4CCOCC4)c23)cc1	.	-16.8%	.	.	.	i
COC(=O)c1ccc(N)c(N=CC2=C(O)CC(C)(C)CC2=O)c1	20.1%	8.5%	62.1%	24.5%	26.2%	-10.4%
CCCCNC(=S)NCc1ccc2[nH]c3c(c2c1)CCCC3	?	-21.3%	10.1%	15.7%	.	-23.4%
CCOC(=O)CC(=O)CSc1nc2c(cc1C#N)CCCCCC2	5.6%	.	1.17µM*	2.33µM*	3.9%	.
CC(=O)c1c(C)[nH]c(C(=O)Nc2cccc(S(=O)(=O)N3CCCCC3)c2)c1C	12.6µM*	.	9.28µM*	9.28µM*	.	.
CN1C(=O)C2(NCCc3c2[nH]c2ccccc32)c2ccccc21 (configuration not stated)	3.5%	-3.3%	?	?	?	.
Cc1ccccc1OCc1n(CC(=O)OC2CC(C)CCC2C(C)C)c2ccccc2[n+]1C (configuration not stated)	?	11.2µM*	?	?	1.6%	?
Clc1ccc(-c2nc3ccncc3[nH]2)cc1	-9.7%	-14.5%	20.7%	?	-8.3%	i
Cc1ccc(N2CC(C(=O)Nc3ncc([N+](=O)[O-])s3)CC2=O)cc1 (configuration not stated)	8.1%	-26.9%	-14.6%	12.2%	-4.3%	-9.8%
O=C(CSc1nc(-c2ccc(F)cc2)cs1)N1CCc2ccccc21	-8.1%	.	-1.0%	34.3%	-8.1%	.
CC(=O)O[C@@]12CO[C@@H]1C[C@H](OC1OCC(O)C(O)C1O)[C@@]1(C)C(=O)[C@H](O)C3=C(C)[C@@H](OC(=O)[C@H](O)[C@@H](NC(=O)c4ccccc4)c4ccccc4)C[C@@](O)([C@@H](OC(=O)c4ccccc4)C12)C3(C)C (some centres not stated)	-6.2%	-15.0%	0.037µM*	?	-64.4%	-22.9%
COCCNC(=O)c1cccc(OC2CCN(Cc3ccccc3C)CC2)c1	-10.2%	0.5%	1.47µM*	-4.1%	17.7%	i
Cc1cc(-c2ccccc2)nc(=O)[nH]1	29.4%	-1.7%	6.57µM*	19.5%	-19.5%	-4.4%
CCOc1cc2[nH]c(=O)n(CCCC(=O)NCc3ccco3)c(=O)c2cc1OCC	13.4%	-20.1%	?	?	-8.7%	-24.4%
COc1ccccc1CC(=O)N1CCN(c2cccc(C(F)(F)F)c2)CC1	?	-23.9%	.	?	-50.1%	?
CN1CCc2c(sc3nc(SCC(N)=O)n(-c4ccccc4)c(=O)c23)C1	?	9.3%	.	?	14.1%	-12.9%
